The results in this text go back to PubChem BioAssay (NCATS).

Values joined by “and” are separate entries in the source; they are usually repeats but may differ in a detail not shown here. Equal values may be shown once. Values without a mark were called inactive. Inconclusive results are not listed. Active and inactive are the calls of the source. Unless noted, calls follow the shape of the dose curve; as a rule, active = well fitted curve in the direction sought with a large enough effect; inconclusive = small, poorly fitted or top-dose-only effect, or another doubt; inactive = no such curve, though single readings can be large; an effect the other way counts as inactive or inconclusive.

A short description of assay [1]: AP1 Signaling Pathway (AID 357; active = well fitted curve in either direction with a large enough effect, not every such curve was filed as active;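 also: ME-180 reporter cells stimulated with EGF at its EC50 level; % is scaled to controls: 0 for no effect and ±100 for the full control effect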). Particulars: ME-180 AP-1-bla reporter, EGF-induced, beta-lactamase ratio, 5 h; at 7.69 µM (top of the series) unless noted. The gist of the method:
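Titration-series screen for positive or negative modulators of EC50 EGF-induced signaling in ME-180 cells carrying an AP-1-driven beta-lactamase reporter. After 5 hours at 37 degrees Celsius, CCF4 460nm/530nm emission ratio gave %Activity; AC50 values derived.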

For assay [2], the target named is Cytochrome P450 1A2 (Homo sapiens) (UniProt P05177). Kind of assay: p450-cyp1a2 (AID 410; calls by dose curve;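 also: -100% = full effect of reference inhibitor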). The method, boiled down:
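20nM CYP1A2, 100uM Luciferin-ME (=Km), 100mM KPO4; cpd 10 min RT; +NADPH regen, 60 min RT; stop/detect 20 min; luminescence. Normalized to furafylline 57 uM = full inhibition.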

Assay [3] is described as follows: NFAT Signaling Pathway (AID 444; active = well fitted curve in either direction with a large enough effect, not every such curve was filed as active;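 also: carbachol stimulus at about its EC50 of 1 µM final; % is scaled to controls: 0 for no effect and ±100 for the full control effect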). Particulars: Jurkat NFAT-bla M1, carbachol, beta-lactamase ratio, 5 h; at 7.69 µM (top of the series) unless noted. The gist of the method: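 Read-out: CCF4 FRET ratio (460 nm/530 nm) after 1 h RT dye loading, used for %activity and AC50 from titration series. Cells: Jurkat NFAT-β-lactamase/M1 line, treated with compound plus 1 uM carbachol for 5 h, 37 °C.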

Assay [4] is described as follows: Stat Signaling Pathway (AID 446; active = well fitted curve in either direction with a large enough effect, not every such curve was filed as active;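 also: ME-180 cervical cancer cells given 40 pM IL-6 alongside compound; SIE-controlled beta-lactamase reporter measured as 460/530 nm FRET emission ratio; % is scaled to controls: 0 for no effect and ±100 for the full control effect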). Particulars: ME-180 (cervical carcinoma) SIE beta-lactamase reporter, IL-6 stimulated, 5 h; at 7.69 µM (top of the series) unless noted. The gist of the method: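 FRET read-out (405 nm excitation, 460/530 nm emission) of a beta-lactamase reporter under a STAT-inducible element in ME-180 cervical carcinoma cells. Cells with compound receive 40 pM IL-6 for 5 h. Values are normalised to AC90 stimulation and AC90 JAK-inhibitor controls.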

The target of assay [5] is Mitogen-activated protein kinase 10 (Mus musculus) (UniProt Q61831). Kind of assay: JNK3 AlphaScreen Assay (AID 530; active = well fitted curve in either direction with a large enough effect, not every such curve was filed as active;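 also: kinase came from lysate of stimulated human HepG2 cells; signal reports phosphorylation of biotinylated GST-cJun 1-79 at Ser73 with 10 µM ATP; % is scaled to controls: 0 for no effect and ±100 for the full control effect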). The method, boiled down:
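Kinase buffer: 20 mM Tris-HCl pH 7.6, 10 mM MgCl2, 1 mM DTT, 0.1 mM Na3VO4, 0.01% Tween-20; ATP 10 uM. Substrate biotin-GST-cJun(1-79), enzyme from activated HepG2 lysates. Detection by Ser73 phospho-antibody AlphaScreen.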
A general note: Alpha assays give light when donor and acceptor beads are brought close together.

In assay [6] the target is 3',5'-cyclic-AMP phosphodiesterase 4B (Homo sapiens) (UniProt Q07343). Kind of assay: qHTS Assay for Inhibitors of PDE-IV (AID 607; active = well fitted activation curve with a large enough effect in the main read-out, with a control signal flat, not every such curve was filed as active; also: % of control where 0% means no effect). The gist of the method:
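Cell-based read-out of cAMP via a modified cyclic nucleotide-gated channel and membrane potential dye (535/590 nm) in HEK293 cells expressing PDE4 endogenously. Compounds tested up to 22.9 uM final; 100 uM RO 20-1724 reference.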

Assay [7] deals with Guanine nucleotide-binding protein G(i) subunit alpha-1 (Homo sapiens) (UniProt P63096). Kind of assay: qHTS Assay for Inhibitors of RGS12 GoLoco Motif Activity (Green Fluorophore) (AID 879).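 Also: 0% = labeled peptide with Gαi1 and full inhibition = labeled peptide alone without protein; negative values mean loss of peptide binding seen as reduced polarization.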 The gist of the method:
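A drop in FITC polarization marked displacement of the FITC-tagged RGS12 GoLoco peptide (10 nM) from Gαi1 (50 nM). Compounds were incubated 10 min at room temperature in Tris pH 7.5 buffer containing 150 mM NaCl, 0.1 mM GDP and 0.05% NP40; unlabeled peptide titration served as control.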
(In qHTS, concentration-response curves come from the screen itself.)

The nature of assay [8]: qHTS Assay for Identification of Small Molecule Antagonists for NFkB Signaling Pathway (AID 895; active = well fitted inhibition curve with a large enough effect in the signal ratio, with a control signal flat, not every such curve was filed as active; the % refers to the signal ratio; also: % is scaled to controls: 0 for no effect and ±100 for the full control effect). The method, boiled down:
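Beta-lactamase reporter read-out (460 and 530 nm emission ratio, 405 nm excitation, 2 hrs substrate loading RT) after 5 hr stimulation with 10 pM TNF alpha in compound-treated NFkB-bla ME-180 cells in low-serum medium.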

For assay [9], the target named is Cytochrome P450 2C19 (Homo sapiens) (UniProt P33261). Kind of assay: qHTS Assay for Inhibitors and Substrates of Cytochrome P450 2C19 (AID 899). Also: % is scaled to controls: 0 for no effect and ±100 for the full control effect; nearly all actives have a fitted effect of over 60% in size. The method, boiled down:
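Reactions contain 5nM enzyme, 10uM Luciferin-H EGE (KM) and 50mM KPO4; compound preincubates 10 min at 37C, NADPH regeneration starts turnover for 60 min. Luminescence after detection reagent gives activity.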

Assay [10] has as its target Muscarinic acetylcholine receptor M1 (Rattus norvegicus) (UniProt P08482). Kind of assay: qHTS Assay for Antagonists of Acetylcholine Muscarinic M1 Receptor: Measurement of IP-One Response (AID 944). Also: nearly all actives have a fitted effect of over 75% in size. The gist of the method:
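Read-out: HTRF competition between d2-IP1 and Eu-cryptate anti-IP1 antibody, emission 620 and 665 nm. Stimulus was carbachol, EC80 (200 nM), for 30 min in M1-CHO cells (rat receptor), after 10 min compound pre-treatment.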

For assay [11], the target named is Pyruvate kinase (Leishmania mexicana) (UniProt Q27686). Kind of assay: qHTS Validation Assay for Inhibitors of Leishmania Mexicana Pyruvate Kinase (AID 945).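 Also: 0% = DMSO only neutral control wells.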 The method, boiled down: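 Compounds are tested as eight-point concentration series. Reactions contain 0.2 nM LmPYK E451W, 0.5 mM PEP, 0.1 mM ADP, 7 mM MgCl2 and 50 mM KCl at pH 7.2, run 1 h at room temperature, then read by PKLight luminescence.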
Chain of Pyruvate kinase (Leishmania mexicana) (Q27686 2-499 E452W): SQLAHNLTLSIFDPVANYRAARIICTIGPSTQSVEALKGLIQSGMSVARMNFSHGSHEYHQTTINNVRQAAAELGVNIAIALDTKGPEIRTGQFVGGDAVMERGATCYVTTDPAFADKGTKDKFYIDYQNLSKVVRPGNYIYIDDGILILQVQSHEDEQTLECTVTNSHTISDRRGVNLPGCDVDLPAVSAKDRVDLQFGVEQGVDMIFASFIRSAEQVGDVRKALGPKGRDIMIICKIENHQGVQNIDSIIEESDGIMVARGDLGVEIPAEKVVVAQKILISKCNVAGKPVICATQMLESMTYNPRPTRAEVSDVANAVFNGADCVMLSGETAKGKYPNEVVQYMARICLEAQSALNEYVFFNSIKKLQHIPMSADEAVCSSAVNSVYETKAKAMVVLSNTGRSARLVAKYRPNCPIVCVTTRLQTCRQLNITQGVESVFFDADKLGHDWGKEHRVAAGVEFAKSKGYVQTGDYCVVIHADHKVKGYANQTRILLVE

Assay [12] deals with Pyruvate kinase PKM (Homo sapiens) (UniProt P14618). Kind of assay: qHTS Assay for Activators of Human Muscle Pyruvate Kinase (AID 954; active = well fitted curve in the direction sought with a large enough effect, not every such curve was filed as active;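 also: 0% = uninhibited enzyme and -100% = no enzyme or full thiadiazolimine inhibition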). The method, boiled down: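 ATP production by PKM2 detected via luciferase luminescence after 1 h room-temperature reaction (0.1 nM enzyme, PEP at Km 0.5 mM, ADP 0.1 mM, pH 7.2 imidazole buffer). Inhibition scaled to no-enzyme control; activation referenced to 0.3 nM enzyme wells.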

For assay [13], the target named is Alpha-galactosidase A (Homo sapiens) (UniProt P06280). Kind of assay: Counterscreen for Glucocerebrosidase Inhibitors: qHTS Assay for Human alpha-Galactosidase at pH 4.5 (AID 992). Also: 0% is about no effect. The method, boiled down:
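Fluorogenic 1536-well qHTS at pH 4.5 (citrate, Tween-20): 2 nM enzyme, 80 uM 4-MU-alpha-galactoside, 20 min room temperature, NaOH/glycine stop. Titration 0.7 nM to 77 uM, data normalized to no-enzyme and full-activity controls, Hill-fitted AC50.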
(A counterscreen serves to expose hits that act by an unwanted route or on another target.)

The target in assay [14] is Glucocorticoid receptor (Homo sapiens) (UniProt P04150). Kind of assay: GR-GFP Redistribution (AID 450;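 active = compounds whose dose series gives a full or clear partial fitted curve of increased nuclear translocation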; also: potency is read from the fitted curve at half-maximal effect). Particulars: U2OS GR-GFP nuclear translocation, laser cytometry, 2 h.
Chain of Glucocorticoid receptor (Homo sapiens) (P04150 whole entry, looked up, the tested form may be a part): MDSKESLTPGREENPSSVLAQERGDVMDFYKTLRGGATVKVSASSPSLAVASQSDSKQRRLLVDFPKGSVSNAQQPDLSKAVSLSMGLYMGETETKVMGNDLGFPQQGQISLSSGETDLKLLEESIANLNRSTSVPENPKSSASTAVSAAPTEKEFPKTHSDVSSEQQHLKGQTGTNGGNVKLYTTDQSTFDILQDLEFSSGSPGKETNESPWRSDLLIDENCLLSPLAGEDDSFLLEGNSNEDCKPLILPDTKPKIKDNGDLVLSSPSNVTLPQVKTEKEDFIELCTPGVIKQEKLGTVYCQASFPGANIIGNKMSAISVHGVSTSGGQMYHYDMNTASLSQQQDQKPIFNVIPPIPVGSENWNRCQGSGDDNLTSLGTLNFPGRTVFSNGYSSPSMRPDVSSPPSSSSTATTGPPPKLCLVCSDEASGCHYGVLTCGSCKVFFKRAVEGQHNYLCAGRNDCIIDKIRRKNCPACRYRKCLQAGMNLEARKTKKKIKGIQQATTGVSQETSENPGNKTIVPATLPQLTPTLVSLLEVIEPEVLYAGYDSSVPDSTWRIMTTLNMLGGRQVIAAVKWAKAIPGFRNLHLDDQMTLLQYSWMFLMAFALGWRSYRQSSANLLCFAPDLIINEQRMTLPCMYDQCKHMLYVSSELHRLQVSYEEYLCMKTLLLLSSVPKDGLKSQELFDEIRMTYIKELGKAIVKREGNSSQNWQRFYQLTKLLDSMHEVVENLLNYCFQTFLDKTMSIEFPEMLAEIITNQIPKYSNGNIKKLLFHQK
For assay [15] the target is unchanged. Kind of assay: GR-EFC Redistribution (AID 451; calls by dose curve; also: potency is read from the fitted curve at half-maximal effect). Particulars: CHO-K1 GR-EFC translocation, beta-gal luminescence, 2 h. The method, boiled down: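 Translocation of GR-ED fusion to nuclear EA restores b-gal, read by luminescence after 1 h room-temperature detection. Engineered CHO-K1 biosensor cells, 1,000/well, exposed 2 h at 37 C to titrations up to 46 uM final.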

Assay [16] addresses Cytochrome P450 2C9 (Homo sapiens) (UniProt P11712). Kind of assay: qHTS Assay for Inhibitors and Substrates of Cytochrome P450 2C9 (AID 883). Also: % is scaled to controls: 0 for no effect and ±100 for the full control effect; nearly all actives have a fitted effect of over 60% in size. The gist of the method:
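Turnover of Luciferin-H (100uM, KM) by 10nM human CYP2C9 was measured over 60 min at 37C with NADPH regeneration; inhibitors and some substrates reduce luminescence. Data normalized to sulphaphenazole 57uM.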

Assay [17] addresses Cytochrome P450 2D6 (Homo sapiens) (UniProt P10635). Kind of assay: qHTS Assay for Inhibitors and Substrates of Cytochrome P450 2D6 (AID 891).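 Also: luciferin methyl ether substrate demethylated by CYP2D6 with NADPH regeneration; % is scaled to controls: 0 for no effect and ±100 for the full control effect; nearly all actives have a fitted effect of over 60% in size.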 The method, boiled down: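 Luminescent read-out of luciferin formed by 5 nM human CYP2D6 demethylating 30 uM Luciferin-ME EGE (Km level) over 60 min at room temperature after NADPH regeneration addition. Data normalized to full inhibition by 1.43 uM quinidine.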

Chain of Cytochrome P450 1A2 (Homo sapiens) (P05177 whole entry, looked up): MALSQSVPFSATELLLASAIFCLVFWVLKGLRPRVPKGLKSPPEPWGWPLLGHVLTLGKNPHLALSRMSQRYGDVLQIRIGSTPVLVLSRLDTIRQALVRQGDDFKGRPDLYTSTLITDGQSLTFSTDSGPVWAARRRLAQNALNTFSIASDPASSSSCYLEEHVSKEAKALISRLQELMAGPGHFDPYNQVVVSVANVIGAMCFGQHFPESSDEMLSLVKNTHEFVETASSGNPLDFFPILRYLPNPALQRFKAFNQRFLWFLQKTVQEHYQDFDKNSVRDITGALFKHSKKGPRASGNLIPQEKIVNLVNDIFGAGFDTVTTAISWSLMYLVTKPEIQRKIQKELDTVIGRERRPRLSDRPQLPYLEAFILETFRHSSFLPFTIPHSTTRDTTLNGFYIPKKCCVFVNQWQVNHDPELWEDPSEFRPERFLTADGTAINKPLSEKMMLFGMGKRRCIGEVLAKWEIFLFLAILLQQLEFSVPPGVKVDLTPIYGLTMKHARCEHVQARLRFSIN
Chain of Cytochrome P450 2C9 (Homo sapiens) (P11712 whole entry, looked up): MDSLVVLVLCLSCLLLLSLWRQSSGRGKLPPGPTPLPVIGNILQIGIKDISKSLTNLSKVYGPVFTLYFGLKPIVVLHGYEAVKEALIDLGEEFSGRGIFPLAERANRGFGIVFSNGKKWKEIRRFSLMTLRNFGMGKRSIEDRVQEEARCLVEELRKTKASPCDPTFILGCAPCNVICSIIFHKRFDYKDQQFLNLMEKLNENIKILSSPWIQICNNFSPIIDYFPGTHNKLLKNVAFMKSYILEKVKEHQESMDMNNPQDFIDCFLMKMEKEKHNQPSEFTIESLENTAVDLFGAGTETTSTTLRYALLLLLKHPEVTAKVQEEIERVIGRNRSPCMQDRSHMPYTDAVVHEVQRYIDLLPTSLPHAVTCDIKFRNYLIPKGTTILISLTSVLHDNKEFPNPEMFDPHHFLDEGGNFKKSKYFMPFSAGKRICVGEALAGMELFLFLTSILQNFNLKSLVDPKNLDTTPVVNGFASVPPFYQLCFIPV
Chain of 3',5'-cyclic-AMP phosphodiesterase 4B (Homo sapiens) (Q07343 whole entry, looked up): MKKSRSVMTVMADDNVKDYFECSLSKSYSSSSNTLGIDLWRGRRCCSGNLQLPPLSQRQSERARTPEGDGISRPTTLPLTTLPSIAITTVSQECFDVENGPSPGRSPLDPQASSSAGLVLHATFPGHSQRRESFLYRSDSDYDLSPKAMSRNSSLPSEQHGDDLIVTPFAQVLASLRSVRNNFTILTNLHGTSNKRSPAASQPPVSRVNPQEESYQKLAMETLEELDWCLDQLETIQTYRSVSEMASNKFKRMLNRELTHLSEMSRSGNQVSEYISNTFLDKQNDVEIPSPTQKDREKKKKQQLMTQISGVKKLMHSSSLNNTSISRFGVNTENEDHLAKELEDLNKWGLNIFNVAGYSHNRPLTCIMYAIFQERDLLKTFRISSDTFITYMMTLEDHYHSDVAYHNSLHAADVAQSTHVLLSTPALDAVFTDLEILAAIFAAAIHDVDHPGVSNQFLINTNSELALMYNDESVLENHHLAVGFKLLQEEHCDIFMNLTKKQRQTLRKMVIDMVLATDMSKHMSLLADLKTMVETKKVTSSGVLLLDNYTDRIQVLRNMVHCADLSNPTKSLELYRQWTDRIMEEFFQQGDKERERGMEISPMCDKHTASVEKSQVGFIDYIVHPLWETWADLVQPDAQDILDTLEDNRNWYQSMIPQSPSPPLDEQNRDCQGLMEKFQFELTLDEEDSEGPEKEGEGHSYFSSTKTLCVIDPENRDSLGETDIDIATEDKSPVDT
Chain of Cytochrome P450 2D6 (Homo sapiens) (P10635 whole entry, looked up): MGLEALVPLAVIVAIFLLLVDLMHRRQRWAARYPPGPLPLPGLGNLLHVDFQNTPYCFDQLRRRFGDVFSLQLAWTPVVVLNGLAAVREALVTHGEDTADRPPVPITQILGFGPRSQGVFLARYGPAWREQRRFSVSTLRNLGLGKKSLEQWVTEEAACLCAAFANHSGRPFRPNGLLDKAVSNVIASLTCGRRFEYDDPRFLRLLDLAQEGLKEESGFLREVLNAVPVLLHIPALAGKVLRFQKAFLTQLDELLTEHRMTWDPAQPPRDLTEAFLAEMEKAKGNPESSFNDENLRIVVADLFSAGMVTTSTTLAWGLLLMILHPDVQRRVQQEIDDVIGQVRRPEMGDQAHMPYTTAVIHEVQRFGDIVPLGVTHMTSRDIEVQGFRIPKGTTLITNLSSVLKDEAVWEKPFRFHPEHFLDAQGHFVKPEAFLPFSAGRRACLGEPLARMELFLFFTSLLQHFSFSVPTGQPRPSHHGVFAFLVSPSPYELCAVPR
Chain of Cytochrome P450 2C19 (Homo sapiens) (P33261 whole entry, looked up): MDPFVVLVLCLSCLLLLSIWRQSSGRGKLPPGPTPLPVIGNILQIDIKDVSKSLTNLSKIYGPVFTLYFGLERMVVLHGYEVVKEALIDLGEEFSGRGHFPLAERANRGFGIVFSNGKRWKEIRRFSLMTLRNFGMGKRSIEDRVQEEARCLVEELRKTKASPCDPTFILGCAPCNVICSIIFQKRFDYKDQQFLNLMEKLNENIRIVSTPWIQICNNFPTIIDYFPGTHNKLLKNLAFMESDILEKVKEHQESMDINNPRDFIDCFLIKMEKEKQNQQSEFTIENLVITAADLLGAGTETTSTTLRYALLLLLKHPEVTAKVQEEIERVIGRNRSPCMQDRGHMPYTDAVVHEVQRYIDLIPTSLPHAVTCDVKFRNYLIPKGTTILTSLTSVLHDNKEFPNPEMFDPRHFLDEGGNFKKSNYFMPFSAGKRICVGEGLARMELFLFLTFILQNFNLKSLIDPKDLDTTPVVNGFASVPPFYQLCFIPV
Chain of Guanine nucleotide-binding protein G(i) subunit alpha-1 (Homo sapiens) (P63096 whole entry, looked up): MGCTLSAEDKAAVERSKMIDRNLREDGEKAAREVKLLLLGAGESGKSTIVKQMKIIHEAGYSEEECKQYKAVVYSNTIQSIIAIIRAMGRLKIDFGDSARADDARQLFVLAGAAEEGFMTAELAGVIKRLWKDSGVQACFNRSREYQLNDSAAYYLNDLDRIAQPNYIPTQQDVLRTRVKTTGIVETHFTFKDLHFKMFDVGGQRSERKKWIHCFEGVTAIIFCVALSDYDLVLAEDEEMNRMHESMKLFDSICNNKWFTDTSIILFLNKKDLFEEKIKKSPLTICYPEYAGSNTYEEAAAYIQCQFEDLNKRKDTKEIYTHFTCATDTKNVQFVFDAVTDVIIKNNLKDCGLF
Chain of Muscarinic acetylcholine receptor M1 (Rattus norvegicus) (P08482 whole entry, looked up): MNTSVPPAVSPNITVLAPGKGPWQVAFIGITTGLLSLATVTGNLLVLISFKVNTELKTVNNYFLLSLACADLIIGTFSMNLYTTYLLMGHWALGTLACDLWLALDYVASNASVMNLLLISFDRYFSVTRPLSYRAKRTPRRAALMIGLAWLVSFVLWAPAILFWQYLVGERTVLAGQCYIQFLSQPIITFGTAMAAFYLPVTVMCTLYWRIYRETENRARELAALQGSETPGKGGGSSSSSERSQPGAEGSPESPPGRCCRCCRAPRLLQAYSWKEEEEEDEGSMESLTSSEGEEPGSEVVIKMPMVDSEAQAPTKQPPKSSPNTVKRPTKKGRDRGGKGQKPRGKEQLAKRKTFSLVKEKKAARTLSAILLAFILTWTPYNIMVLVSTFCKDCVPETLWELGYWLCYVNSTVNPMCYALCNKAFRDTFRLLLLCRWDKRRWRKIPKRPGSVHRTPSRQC

Regarding `C[C@@H](C(=O)O)c1ccc(C[C@@H]2CCCC2=O)cc1`, the activity change, negative = inhibition is 14.5% [at 38 µM] in assay [1] and 11.1% [at 38 µM] in assay [3]. The Potency result in assay [2], in [5], in assay [6], in assay [8], in assay [9] and in assay [10] was “inactive” throughout. In addition, the activity, negative = inhibition in assay [4] was 8.58% [at 38 µM]. Also, the result in assay [7], in assay [11], in assay [12] and in assay [13] was inactive.
Regarding `CCn1cc(C(=O)O)c(=O)c2ccc(Cc3ccccc3)nc21`, the activity change, negative = inhibition in [1] is -7.45% [at 38 µM]; in assay [3] it was 2.79% [at 38 µM]. Besides, the Potency result in [2], in assay [16], in assay [17] and in assay [9] was “inactive” in each case. In addition, the activity, negative = inhibition in [4] is 8.13% [at 38 µM]. For the same molecule, the Potency in assay [14] and in assay [15] was above 46 µM throughout.
Take `CC[C@@H]1CN2CCc3cc(OC)c(OC)cc3[C@H]2C[C@@H]1C[C@H]1NCCc2cc(OC)c(OC)cc21`: the activity change, negative = inhibition in assay [1] is -115% [at 17.2 µM] (active); in [3], -120% [at 17.2 µM] (active). The Potency entry in assay [2], in [16] and in [17] was “inactive” in each case. In assay [4], the activity, negative = inhibition is -94.8% [at 17.2 µM] (active). In addition, the Potency was > 20.6 µM and > 46 µM in assay [14]; > 20.6 µM and > 46 µM in assay [15].
Consider `CC(=O)OCC(=O)[C@@]1(O)CC[C@@H]2[C@@H]3CCC4=CC(=O)CC[C@@]4(C)[C@H]3C(=O)C[C@]21C`, for which the activity change, negative = inhibition in assay [1] was 4.78% [at 38 µM]; in assay [3], 5.8% [at 38 µM]. Further, the Potency entry in assay [2], in assay [5], in assay [6], in assay [16], in assay [17] and in assay [9] was “inactive” each time. In [4], the activity, negative = inhibition is -12.6% [at 38 µM]. Moreover, in assay [15], the Potency is above 46 µM.
Regarding `CNc1ncnc2c1ncn2[C@H]1C[C@@H](OP(=O)(O)O)[C@H](COP(=O)(O)O)O1`, the values for the activity change, negative = inhibition in assay [1] and in [3] were -5.54% [at 38 µM] and 5.84% [at 38 µM], respectively. Besides, the Potency result in [2], in assay [6] and in [10] was “inactive” in each case. For the same molecule, the activity, negative = inhibition in assay [4] is -2.5% [at 38 µM]. Also, the Potency in assay [14] and in assay [15] was above 46 µM throughout. Further, the molecule was classed as inactive in assay [7], in assay [11], in [12] and in assay [13].
Consider `NC(N)=NCCSSCCN=C(N)N`, for which the activity change, negative = inhibition was -8.04% [at 38 µM] in [1] and -8.54% [at 38 µM] in assay [3]. Besides, the Potency entry in assay [2], in [6], in [16], in assay [17] and in assay [9] was “inactive” each time. Besides, in assay [4], the activity, negative = inhibition is -24.3% [at 38 µM]. For the same molecule, the Potency in assay [14] and in assay [15] was above 46 µM throughout.
